Reference: the supplement of paper PMC6555819

Experiments:
Assay in all cases: PBM binding z-score (relative to random genomic background probes); higher = stronger binding; sequences stand for … in GC…GCGATTGACAGCGTAGAATGAAGG
[1] = tested on: FXR:RXRa (NR concentration 270 nM, RXRa partner concentration 90 nM)
Outline: (§1)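 Regression normalization was applied to scanned fluorescence from custom Agilent 4×180K protein-binding microarrays. Before scanning, arrays were incubated 1 h with ligand-free nuclear receptor dimers, and binding was detected with antibodies against each partner (one per run). Binding z-scores use the random background probes as reference.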

[2] = tested on: LXRa:RXRa (NR concentration 270 nM, RXRa partner concentration 90 nM)
Outline: as §1

[3] = tested on: LXRa homodimer (NR concentration 270 nM)
Outline: as §1

[4] = tested on: LXRb:RXRa (NR concentration 270 nM, RXRa partner concentration 90 nM)
Outline: as §1

[5] = tested on: LXRb homodimer (NR concentration 270 nM)
Outline: as §1

[6] = tested on: PPARa:RXRa (NR concentration 270 nM, RXRa partner concentration 90 nM)
Outline: as §1

[7] = tested on: PPARg:RXRa (NR concentration 180 nM, RXRa partner concentration 90 nM)
Outline: as §1

[8] = tested on: PPARg:RXRa 270nM:90nM, anti-RXR (NR concentration 270 nM, RXRa partner concentration 90 nM)
Outline: as §1

[9] = tested on: PPARg:RXRa 30nM:10nM, anti-RXR (NR concentration 30 nM, RXRa partner concentration 10 nM)
Outline: as §1

[10] = tested on: PPARg:RXRa 90nM:30nM, anti-RXR (NR concentration 90 nM, RXRa partner concentration 30 nM)
Outline: as §1

[11] = tested on: PPARg:RXRa DBDmut IVT, anti-RXR (DBD mutation: RXRa K156A/R161A, NR concentration 270 nM, RXRa partner concentration 90 nM)
Outline: as §1

[12] = tested on: PPARg:RXRa IVT, anti-PPARg (NR concentration 270 nM, RXRa partner concentration 90 nM)
Outline: as §1

[13] = tested on: PPARg DBDmut:RXRa IVT, anti-PPARg (DBD mutation: PPARg1 K132A/R137A, NR concentration 270 nM, RXRa partner concentration 90 nM)
Outline: as §1

[14] = tested on: PPARg DBDmut IVT, anti-PPARg (DBD mutation: PPARg1 K132A/R137A, NR concentration 270 nM)
Outline: as §1

[15] = tested on: PPARg homodimer (NR concentration 180 nM)
Outline: as §1

[16] = tested on: PXR:RXRa (NR concentration 270 nM, RXRa partner concentration 90 nM)
Outline: as §1

[17] = tested on: PXR homodimer (NR concentration 270 nM)
Outline: as §1

[18] = tested on: RARa:RXR (NR concentration 270 nM, RXRa partner concentration 90 nM)
Outline: as §1

[19] = tested on: RARa homodimer (NR concentration 270 nM)
Outline: as §1

[20] = tested on: RARb:RXRa (NR concentration 270 nM, RXRa partner concentration 90 nM)
Outline: as §1

Sequence	PBM binding z-score [1]	PBM binding z-score [2]	PBM binding z-score [3]	PBM binding z-score [4]	PBM binding z-score [5]	PBM binding z-score [6]	PBM binding z-score [7]	PBM binding z-score [8]	PBM binding z-score [9]	PBM binding z-score [10]	PBM binding z-score [11]	PBM binding z-score [12]	PBM binding z-score [13]	PBM binding z-score [14]	PBM binding z-score [15]	PBM binding z-score [16]	PBM binding z-score [17]	PBM binding z-score [18]	PBM binding z-score [19]	PBM binding z-score [20]
ACTAGCAGGCCAAGTTTGGGTCACTAAAACAAAG	0.0701	0.104	-0.274	0.749	-0.496	1.58	0.26	0.637	-0.145	0.427	0.86	1.41	-0.183	-0.616	0.00653	0.707	-0.272	1.49	-0.238	1.79
TACCCTAGGTCATGCGGGCCAGTATAGTGTCGGC	4.4	6.5	8.1	3.42	2.52	3.62	3.01	2.92	0.448	1.71	1.96	3.63	0.136	-0.0789	0.581	1.72	0.593	2.37	0.299	3.93
TCGAGTAGGTTACTCGGGGCATTCAGCCAACATA	0.333	0.921	-0.382	0.814	-0.722	1.13	0.392	1.33	1.41	0.94	3.23	2.79	-0.543	-0.378	-0.112	0.641	-0.427	0.651	-1.03	0.57
GCTGCTAGGTCATCTGATGGTCAGCTAAAGCTCG	3.98	3.02	0.182	2.03	0.0879	3.39	1.96	2.82	0.263	1.59	3.87	3.44	-0.368	-0.142	0.777	1.71	-0.679	2.64	-0.43	4.07
GGAACGAGGGCAAGTTGATATCAGAGTTTGATGG	0.903	0.358	-0.105	0.453	-0.362	1.73	1.22	1	0.0363	0.552	3.98	2.65	0.634	0.177	0.61	0.864	0.655	0.687	-0.152	2.57
CCTTCCGGGTCAAGGTTATAGCACGGGTGGTACG	5.06	3.34	0.142	2.85	0.13	4.95	5.1	5.24	2.15	4.32	2.99	4.69	0.688	0.0375	2.1	3.7	0.341	4.25	0.928	4.1
CAAACTAGGTCGAGGTCAAAGTCGGTTTGTGCCA	5.44	5.1	3.63	4.38	1.07	5.46	7.22	6.53	3.54	5.58	6.55	6.77	0.51	0.375	1.85	5.34	2.29	4.71	0.547	4.28
CCTCAAAGTTCAACTAAGGTAACGTAAAGCACGC	6.89	6.33	4.64	4.52	2.85	5.12	3.17	4.09	1.44	2.86	0.946	0.996	1.12	0.201	4.29	5.71	4.04	4.47	3.41	5.33
ATCGAAAGGTCGTCAGGTGAGTATACAGAAAGGC	5.1	3.98	0.518	3.25	0.804	4.7	3.63	3.86	1.5	2.93	0.0444	2.18	2.81	1.05	2.13	3.04	0.936	3.91	0.966	3.84
CCGAATGGGGCATAAGGTTACCATAAGCCAGCCC	0.489	2.03	-0.224	0.966	-0.843	2.15	2.29	3.95	1.7	3.62	0.417	1.24	-1.29	-1.15	0.844	0.477	-0.466	1.55	-0.315	1.79
CAGCCTAGGTCAGGGCAAGTATAGGAGGAACGTT	2.01	1.35	-0.33	0.587	-1.01	2.23	1.32	1.24	-0.349	0.306	1.79	2	-0.618	-1.17	0.755	0.56	-0.274	1.19	-0.273	3.7
CCTACTGGGCCTAGGTCATTGATCAGTCAAAGCA	0.983	1.42	0.403	1.31	-0.469	1.77	0.62	1.47	-0.181	1.03	-0.391	1.13	-1.99	-1.42	1.21	0.949	-0.0903	1.57	-0.574	1.94
GGAACGAGGGCATTCGAGTAGATAGCATGGCGAT	0.816	0.394	-0.428	0.0953	-0.937	1.33	1.11	0.886	-0.0142	0.304	2.87	2.05	-0.011	-0.669	-0.256	0.557	-0.0789	0.335	-0.251	1.56
ACAGACAGGTGAGTGCAGGTAACTCAGCTGGACG	0.0345	-0.289	-0.365	-0.549	-1.06	-0.0295	0.62	-0.199	-0.134	-0.571	0.771	1.05	0.0571	-0.297	-0.465	-0.0581	-0.0579	-0.416	-0.183	0.35
ATATGTAGGTTACATCCGGGTCATTCACGCTATG	2.44	4.66	1.9	3.31	1.26	4.8	6.27	5.48	2.76	4.79	7.63	7.57	6.55	5.07	5.81	4.01	1.48	4.11	1.52	2.41
